Source: publication PMC11006913
Changes are numbered by the printed parent chain.

Target: T1, NKX2-4 (Homo sapiens, UniProt Q9H2Z4 175-261, P217L)
T1 sequence: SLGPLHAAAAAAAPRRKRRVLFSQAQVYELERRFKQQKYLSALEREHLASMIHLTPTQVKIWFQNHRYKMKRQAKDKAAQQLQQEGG
Test: PBM; 200 nM protein, PBS
Details: dsDNA, one strand shown

Sequence	binding signal
ACCGCAAC	9.55 upbm affinity estimate (log intensity, higher = more binding, comparable within an allelic series)
AGTATCTC	11.5 upbm affinity estimate (log intensity, higher = more binding, comparable within an allelic series)
CCGCCATA	9.83 upbm affinity estimate (log intensity, higher = more binding, comparable within an allelic series)
ACCTGCAG	9.74 upbm affinity estimate (log intensity, higher = more binding, comparable within an allelic series)
ATCGGAGC	9.93 upbm affinity estimate (log intensity, higher = more binding, comparable within an allelic series)
ACACTCAA	12.5 upbm affinity estimate (log intensity, higher = more binding, comparable within an allelic series)
AGACTGAC	9.52 upbm affinity estimate (log intensity, higher = more binding, comparable within an allelic series)
CCCGGTGC	9.16 upbm affinity estimate (log intensity, higher = more binding, comparable within an allelic series)
CGCCACAA	9.76 upbm affinity estimate (log intensity, higher = more binding, comparable within an allelic series)
ACCGTTAC	9.89 upbm affinity estimate (log intensity, higher = more binding, comparable within an allelic series)
ACCACTCA	12.4 upbm affinity estimate (log intensity, higher = more binding, comparable within an allelic series)
GCTATAGC	9.92 upbm affinity estimate (log intensity, higher = more binding, comparable within an allelic series)
ACTATAAG	11.5 upbm affinity estimate (log intensity, higher = more binding, comparable within an allelic series)
GCGGGCCC	9.61 upbm affinity estimate (log intensity, higher = more binding, comparable within an allelic series)
CACTTCAC	12.5 upbm affinity estimate (log intensity, higher = more binding, comparable within an allelic series)
ATCGGTCC	9.97 upbm affinity estimate (log intensity, higher = more binding, comparable within an allelic series)
CGGTCGAC	9.4 upbm affinity estimate (log intensity, higher = more binding, comparable within an allelic series)
CCCGGCAG	9.62 upbm affinity estimate (log intensity, higher = more binding, comparable within an allelic series)
CGTTGTCC	9.74 upbm affinity estimate (log intensity, higher = more binding, comparable within an allelic series)

Sequence	binding signal
ACTCTTAA	12.4 upbm affinity estimate (log intensity, higher = more binding, comparable within an allelic series)
CCCAGACG	9.29 upbm affinity estimate (log intensity, higher = more binding, comparable within an allelic series)
ATGAGTAC	12.4 upbm affinity estimate (log intensity, higher = more binding, comparable within an allelic series)
ACTTATCC	11.9 upbm affinity estimate (log intensity, higher = more binding, comparable within an allelic series)
AGTGGTTC	11.8 upbm affinity estimate (log intensity, higher = more binding, comparable within an allelic series)
CGGGTACG	9.52 upbm affinity estimate (log intensity, higher = more binding, comparable within an allelic series)
GGTACTCA	12.5 upbm affinity estimate (log intensity, higher = more binding, comparable within an allelic series)
CACTCTTA	12.3 upbm affinity estimate (log intensity, higher = more binding, comparable within an allelic series)
GTCTCGCA	9.7 upbm affinity estimate (log intensity, higher = more binding, comparable within an allelic series)
ACAAGTAC	12.5 upbm affinity estimate (log intensity, higher = more binding, comparable within an allelic series)
CACTCAAA	12.4 upbm affinity estimate (log intensity, higher = more binding, comparable within an allelic series)
ACGGCCCG	9.61 upbm affinity estimate (log intensity, higher = more binding, comparable within an allelic series)
ATCCACTC	12.4 upbm affinity estimate (log intensity, higher = more binding, comparable within an allelic series)
CTGAAAAG	11 upbm affinity estimate (log intensity, higher = more binding, comparable within an allelic series)
ATCGTGCC	9.86 upbm affinity estimate (log intensity, higher = more binding, comparable within an allelic series)
ATCCGGCC	9.77 upbm affinity estimate (log intensity, higher = more binding, comparable within an allelic series)
GCACTACA	11.7 upbm affinity estimate (log intensity, higher = more binding, comparable within an allelic series)
AAGTGGAA	12.4 upbm affinity estimate (log intensity, higher = more binding, comparable within an allelic series)
ACGGCGCC	9.61 upbm affinity estimate (log intensity, higher = more binding, comparable within an allelic series)

Target: T2, NKX2-4 (Homo sapiens, UniProt Q9H2Z4 175-261, T231S)
T2 sequence: T1 sequence with L43P, T57S
Test: PBM; 200 nM protein, PBS
Details: dsDNA, one strand shown

Sequence	binding signal
ACCGCAAC	9.45 upbm affinity estimate (log intensity, higher = more binding, comparable within an allelic series)
CCGCCATA	9.79 upbm affinity estimate (log intensity, higher = more binding, comparable within an allelic series)
ACCTGCAG	9.82 upbm affinity estimate (log intensity, higher = more binding, comparable within an allelic series)
ATCGGAGC	9.93 upbm affinity estimate (log intensity, higher = more binding, comparable within an allelic series)
ACACTCAA	12.8 upbm affinity estimate (log intensity, higher = more binding, comparable within an allelic series)
AGACTGAC	9.58 upbm affinity estimate (log intensity, higher = more binding, comparable within an allelic series)
CCCGGTGC	9.15 upbm affinity estimate (log intensity, higher = more binding, comparable within an allelic series)
CGCCACAA	9.79 upbm affinity estimate (log intensity, higher = more binding, comparable within an allelic series)
ACCGTTAC	9.95 upbm affinity estimate (log intensity, higher = more binding, comparable within an allelic series)
ACCACTCA	12.8 upbm affinity estimate (log intensity, higher = more binding, comparable within an allelic series)
GCTATAGC	9.98 upbm affinity estimate (log intensity, higher = more binding, comparable within an allelic series)
GCGGGCCC	9.54 upbm affinity estimate (log intensity, higher = more binding, comparable within an allelic series)
CACTTCAC	12.8 upbm affinity estimate (log intensity, higher = more binding, comparable within an allelic series)
ATCGGTCC	9.94 upbm affinity estimate (log intensity, higher = more binding, comparable within an allelic series)
CGGTCGAC	9.24 upbm affinity estimate (log intensity, higher = more binding, comparable within an allelic series)
CCCGGCAG	9.52 upbm affinity estimate (log intensity, higher = more binding, comparable within an allelic series)

Sequence	binding signal
CGTTGTCC	9.8 upbm affinity estimate (log intensity, higher = more binding, comparable within an allelic series)
CCCAGACG	9.36 upbm affinity estimate (log intensity, higher = more binding, comparable within an allelic series)
ATGAGTAC	12.8 upbm affinity estimate (log intensity, higher = more binding, comparable within an allelic series)
ACTTATCC	12.1 upbm affinity estimate (log intensity, higher = more binding, comparable within an allelic series)
AGTGGTTC	12 upbm affinity estimate (log intensity, higher = more binding, comparable within an allelic series)
CGGGTACG	9.68 upbm affinity estimate (log intensity, higher = more binding, comparable within an allelic series)
GGTACTCA	12.9 upbm affinity estimate (log intensity, higher = more binding, comparable within an allelic series)
CACTCTTA	12.7 upbm affinity estimate (log intensity, higher = more binding, comparable within an allelic series)
GTCTCGCA	9.57 upbm affinity estimate (log intensity, higher = more binding, comparable within an allelic series)
ACAAGTAC	12.9 upbm affinity estimate (log intensity, higher = more binding, comparable within an allelic series)
ACGGCCCG	9.59 upbm affinity estimate (log intensity, higher = more binding, comparable within an allelic series)
ATCGTGCC	9.92 upbm affinity estimate (log intensity, higher = more binding, comparable within an allelic series)
ATCCGGCC	9.8 upbm affinity estimate (log intensity, higher = more binding, comparable within an allelic series)
GCACTACA	11.7 upbm affinity estimate (log intensity, higher = more binding, comparable within an allelic series)
ACGGCGCC	9.62 upbm affinity estimate (log intensity, higher = more binding, comparable within an allelic series)

Target: T3, NKX2-4 (Homo sapiens, UniProt Q9H2Z4 175-261)
T3 sequence: T1 sequence with L43P
Test: PBM; 200 nM protein, PBS
Details: dsDNA, one strand shown

Sequence	binding signal
ACCGCAAC	9.49 upbm affinity estimate (log intensity, higher = more binding, comparable within an allelic series)
AGTATCTC	11.4 upbm affinity estimate (log intensity, higher = more binding, comparable within an allelic series)
CCGCCATA	9.85 upbm affinity estimate (log intensity, higher = more binding, comparable within an allelic series)
ACCTGCAG	9.68 upbm affinity estimate (log intensity, higher = more binding, comparable within an allelic series)
ATCGGAGC	9.9 upbm affinity estimate (log intensity, higher = more binding, comparable within an allelic series)
ACACTCAA	12.3 upbm affinity estimate (log intensity, higher = more binding, comparable within an allelic series)
AGACTGAC	9.63 upbm affinity estimate (log intensity, higher = more binding, comparable within an allelic series)
CCCGGTGC	9.25 upbm affinity estimate (log intensity, higher = more binding, comparable within an allelic series)
CGCCACAA	9.73 upbm affinity estimate (log intensity, higher = more binding, comparable within an allelic series)
ACCGTTAC	9.88 upbm affinity estimate (log intensity, higher = more binding, comparable within an allelic series)
ACCACTCA	12.3 upbm affinity estimate (log intensity, higher = more binding, comparable within an allelic series)
GCTATAGC	9.84 upbm affinity estimate (log intensity, higher = more binding, comparable within an allelic series)
ACTATAAG	11.4 upbm affinity estimate (log intensity, higher = more binding, comparable within an allelic series)
GCGGGCCC	9.63 upbm affinity estimate (log intensity, higher = more binding, comparable within an allelic series)
CACTTCAC	12.3 upbm affinity estimate (log intensity, higher = more binding, comparable within an allelic series)
ATCGGTCC	9.85 upbm affinity estimate (log intensity, higher = more binding, comparable within an allelic series)
CGGTCGAC	9.3 upbm affinity estimate (log intensity, higher = more binding, comparable within an allelic series)

Sequence	binding signal
CCCGGCAG	9.63 upbm affinity estimate (log intensity, higher = more binding, comparable within an allelic series)
CGTTGTCC	9.79 upbm affinity estimate (log intensity, higher = more binding, comparable within an allelic series)
CCCAGACG	9.37 upbm affinity estimate (log intensity, higher = more binding, comparable within an allelic series)
ATGAGTAC	12.3 upbm affinity estimate (log intensity, higher = more binding, comparable within an allelic series)
ACTTATCC	11.7 upbm affinity estimate (log intensity, higher = more binding, comparable within an allelic series)
AGTGGTTC	11.8 upbm affinity estimate (log intensity, higher = more binding, comparable within an allelic series)
CGGGTACG	9.69 upbm affinity estimate (log intensity, higher = more binding, comparable within an allelic series)
GGTACTCA	12.4 upbm affinity estimate (log intensity, higher = more binding, comparable within an allelic series)
CACTCTTA	12.3 upbm affinity estimate (log intensity, higher = more binding, comparable within an allelic series)
GTCTCGCA	9.65 upbm affinity estimate (log intensity, higher = more binding, comparable within an allelic series)
ACGGCCCG	9.62 upbm affinity estimate (log intensity, higher = more binding, comparable within an allelic series)
CTGAAAAG	10.8 upbm affinity estimate (log intensity, higher = more binding, comparable within an allelic series)
ATCGTGCC	9.97 upbm affinity estimate (log intensity, higher = more binding, comparable within an allelic series)
ATCCGGCC	9.79 upbm affinity estimate (log intensity, higher = more binding, comparable within an allelic series)
GCACTACA	11.6 upbm affinity estimate (log intensity, higher = more binding, comparable within an allelic series)
ACGGCGCC	9.59 upbm affinity estimate (log intensity, higher = more binding, comparable within an allelic series)
